From PubChem BioAssay AID588590 (National Center for Advancing Translational Sciences (NCATS), 2011)
Where “and” joins values, the source holds several entries; their conditions need not be identical. Equal values may be shown once. The whole screen tested about 390,000 compounds, of which about 4,000 (1%) were called active. Roughly 7% stayed inconclusive and do not appear here. Calls follow the shape of the dose curve; as a rule, active = well fitted inhibition curve with a large enough effect; inconclusive = small, poorly fitted or top-dose-only effect, or another doubt; inactive = no such curve, though single readings can be large or run the other way. Many of the other results were omitted from the sample, so actives are more common in it than they were.

Molecular target: DNA polymerase iota (Homo sapiens) (UniProt Q9UNA4)
Sequence (Q9UNA4 whole entry, looked up): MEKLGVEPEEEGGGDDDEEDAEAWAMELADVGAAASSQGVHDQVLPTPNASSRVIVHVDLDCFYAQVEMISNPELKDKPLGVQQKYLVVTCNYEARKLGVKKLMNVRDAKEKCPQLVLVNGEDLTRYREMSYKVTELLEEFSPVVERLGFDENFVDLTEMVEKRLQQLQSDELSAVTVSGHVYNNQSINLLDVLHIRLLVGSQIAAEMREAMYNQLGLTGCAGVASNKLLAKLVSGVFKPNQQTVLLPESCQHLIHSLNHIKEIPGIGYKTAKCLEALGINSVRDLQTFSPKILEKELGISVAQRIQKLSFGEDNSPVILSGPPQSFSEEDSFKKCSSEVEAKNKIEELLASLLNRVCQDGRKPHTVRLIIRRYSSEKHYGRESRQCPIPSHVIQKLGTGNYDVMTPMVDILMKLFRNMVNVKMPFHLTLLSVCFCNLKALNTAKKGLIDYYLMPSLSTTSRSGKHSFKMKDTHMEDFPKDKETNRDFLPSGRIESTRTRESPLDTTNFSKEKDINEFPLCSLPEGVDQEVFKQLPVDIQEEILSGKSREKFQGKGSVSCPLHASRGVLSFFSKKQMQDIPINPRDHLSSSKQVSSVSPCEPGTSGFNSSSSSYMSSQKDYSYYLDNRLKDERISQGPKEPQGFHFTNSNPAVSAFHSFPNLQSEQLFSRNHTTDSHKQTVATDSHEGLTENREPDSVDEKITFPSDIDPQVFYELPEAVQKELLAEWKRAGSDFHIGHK
Assay: qHTS for Inhibitors of Polymerase Iota
Conditions: Pol iota fluorescent replication assay, 10 min; series mostly up to 115 µM; activity, negative = inhibition: at the top concentration
How it was run: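 Fluorescent replication assay read twice, at 0 min and 10 min after adding 50 nM (final) substrate. Enzyme (10 nM) and compounds were first incubated 15 min at room temperature; enzyme-free buffer wells were negative controls.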
Potency is read from the fitted curve at half-maximal effect.

activity, negative = inhibition, inactive:
Cc1cccc(C(=O)Nc2ccc(S(=O)(=O)N3CCCCC3c3cccnc3)cc2)c1 (configuration not stated) 8.89%
COc1ccc(NC(=O)C2CCN(c3ccc(Sc4ccc(C)cc4)nn3)CC2)c(OC)c1 7.33%
Cc1ccc(-n2ncc3c(=O)n(-c4ccc(C)c(C)c4)c(-c4ccco4)nc32)cc1 24.7%
COc1cc2nc(N3CCCN(C)CC3)nc(NC(C)C)c2cc1OC 35.2%
COc1ccc(Cc2nnc(NC(=O)c3cc(OC)c(OC)c(OC)c3)s2)cc1OC -6.07%
COc1cccc(CNC(=O)c2n[nH]c3ccccc23)c1 58.2%
COc1ccc(N=C2SC(C(=O)Nc3ccc(F)cc3)CC(=O)N2C)cc1 (configuration not stated) 95.7%
O=C(NCCc1csc(-c2ccc(C(F)(F)F)cc2)n1)C(=O)Nc1ccc(F)c(Cl)c1 20.5%
O=C(Nc1ccc(S(=O)(=O)N2CCC(c3nc4ccccc4s3)CC2)cc1)c1ccccc1F 19.1%
COc1ccc(Cl)cc1-n1c(CCC(=O)O)ccc1-c1ccc(C)cc1 -8.96%
COc1ccc(C)cc1NC(=O)COCc1cc(-c2cccs2)on1 -5.82%
CCN(CC)c1nc(C#N)nc(OC)n1 -19.6%
Cc1cccc(CCNC(=O)c2ccc3c(c2)nc2n3CCC(C)C2)c1 (configuration not stated) 21.1%
COc1ccccc1/C=C/C(=O)OCC(=O)NC1CCCCCC1 36.9%
Cc1ccc2nc(-c3ccc(C)c(NC(=O)Cc4ccccc4)c3)oc2c1 17.9%
O=C(CN1C(=O)c2cccc3cccc1c23)Nc1ccccc1 120%
CC1CCN(c2nc3ccc(C(=O)N4CCN(c5ccccc5)CC4)cc3s2)CC1 -4.14%
CCN(CC(=O)Nc1ccc(C)c(S(=O)(=O)N(C)C)c1)Cc1ccccc1 41.7%
CCC(C)N(c1ccc(/C=C/c2ccnc3ccccc23)cc1)C(C)CC (configuration not stated) 10%
COc1ccccc1CNC(=O)Cn1nc(C)c2nn(-c3ccc(Cl)cc3)c(C)c2c1=O 19.7%
COc1ccc2c(c1)c(=O)c(S(=O)(=O)c1ccc(F)cc1)cn2CC(=O)Nc1ccc(C)cc1C 25.1%
O=C(Nc1ccccc1)N(Cc1cccnc1)Cc1ccco1 -13.8%
COc1ccc(C)cc1NC(=O)C(=O)NCCc1sc(-c2cccc(C)c2)nc1C 32%
O=C(COc1ccc([N+](=O)[O-])cc1)Nc1cccc(C(=O)Nc2ccccc2C(=O)O)c1 4.15%
O=C1C2C3C=CC(C4CC34)C2C(=O)N1/N=C/c1ccc(-c2ccccc2[N+](=O)[O-])o1 (configuration not stated) -5.9%
CCC(C)(C)NC(=O)c1cc([N+](=O)[O-])ccc1N1CCCCC1 12%
CC(C)(C)OC(=O)N1CCC(c2c(C(=O)NCCc3ccsc3)cnn2-c2ccc(F)cc2F)CC1 -3.98%
COc1ccc(CCNC(=O)c2nn(C)c3c2CSc2ccccc2-3)cc1OC -19.9%
Cc1ccccc1NC(=O)Cn1c(=O)n(CCc2ccccc2)c(=O)c2ccccc21 23.8%
CCOc1ccc(OCC)c(Nc2nc3ccccc3n3nnnc23)c1 31.1%
COc1ccc2c(c1)C=C(C(=O)NCc1cc(Br)ccc1OC)CO2 24.9%
CCc1ccc(Nc2nn3c(=O)c4cc5c(cc4nc3s2)OCO5)cc1 -22.5%
COC(=O)c1ccc(Cn2c(SCC(=O)N(C)c3ccccc3)nc3ccccc32)cc1 -4.29%
COc1ccc(NC(=O)CCCc2nnc3n(CCC(C)C)c(=O)c4sccc4n23)c(OC)c1 9.5%
CCN(CCCNC(=O)c1cc(Nc2ccc(OC)cc2)nc2ccccc12)c1cccc(C)c1 17.7%
CCn1c(C)c(C)c2cc(C(=O)NCCc3cc(OC)ccc3OC)ccc21 10.3%
COc1cccc(NC(=O)N2CCN(C(=O)c3nsc4ccccc34)CC2)c1 36.9%
Cc1ccc(/C=N/NC(=O)Cn2nc(C)c(Br)c2C)o1 -3.61%
CN(C)c1ccc(C=Nc2ccc(/C=C/c3ccnc4ccccc34)cc2)cc1 -10.6%
COc1ccc(NC(=O)COCc2cc(-c3ccco3)on2)cc1 -14.4%
CN(Cc1ccccc1)C(=O)c1cn(C)c2ccc(S(=O)(=O)N(C)C3CCCCC3)cc2c1=O 29.5%
O=C(Cn1cc(SCc2ccccc2)c2ccccc21)N1CCCCC1 17.4%
Cc1ccc(C(=O)N/C(=C\c2ccco2)C(=O)N2CCSCC2)cc1C 21.8%
Cc1c(N=Nc2ccc(N(C)C)cc2)c(=O)n(-c2ccccc2)n1C 7.1%
Cc1ccc2onc(CC(=O)N3CCN(c4ccc(Cl)cc4)CC3)c2c1 9.13%
COc1ccc(/C=C/c2ccnc3ccccc23)cc1OC 3.3%
C=CC1C(OC2OC(CO)C(O)C(O)C2O)OC=C(C(=O)OC)C1CC1CC(=O)CC(CC(=O)CCc2ccc(O)cc2)O1 (configuration not stated) 20%
CCOc1c(CNCc2ccc(C(=O)O)cc2)cccc1OC -4.83%
Cc1cccc2cc(CN(Cc3cccs3)C(=S)NCc3ccco3)c(=O)[nH]c12 10.6%
CC(C)(C)OC(=O)N1CCC(c2c(C(=O)Nc3ccc4c(c3)OCO4)cnn2-c2ccccc2)CC1 16.7%
Cc1cc(C=O)c(C)n1-c1ccc(NC2CCCCC2)c([N+](=O)[O-])c1 -6.87%
CCN(CC)S(=O)(=O)c1cccc(-c2n[nH]c(=S)n2/N=C/c2ccc(C(=O)OC)cc2)c1 10.3%
CCCCc1nn2c(=O)cc(COC(=O)c3ccccc3NC(=O)C(C)(C)C)nc2s1 2.84%
CCn1cc(C(=O)NCc2ccc(C)cc2)c(=O)c2cc(S(=O)(=O)N3CCc4ccccc4C3)ccc21 6.69%
COc1ccc(C(=O)Nc2cccc(C(=O)OCc3cc(=O)n4c5c(sc4n3)CCCC5)c2)cc1 3.6%
Cc1cccc(NC(=O)CSc2nc3c(oc4ccccc43)c(=O)n2-c2ccc(F)cc2)c1 33.5%
COc1ccc(N2CCN(C(=O)CNC(=O)c3ccc(C(C)(C)C)cc3)CC2)cc1 21.1%
CC(=O)c1cc(-c2ccccc2)[nH]c1N1CCCC1 5.83%
CCc1cccc(NC(=O)CN(C)S(=O)(=O)c2ccc3[nH]c4c(c3c2)CCCC4)c1 1.4%
O=C(C[n+]1ccncc1)c1ccc2c(c1)CCCC2 6.27%
CC1CCN(S(=O)(=O)c2ccc3c(ccn3CCC(=O)NCc3ccc(N(C)C)cc3)c2)CC1 -7.35%
O=S(=O)(NCc1ccccc1)c1ccc(S(=O)(=O)N2CCCC2)cc1 55.4%
COc1cccc(N2CC(NC(=O)/C=C\c3ccccc3)CC2=O)c1 (configuration not stated) -15.9%
COc1ccc(C(=O)n2nc(-c3ccc(Cl)cc3)nc2N)cc1OC 8.66%
COc1ccc(N2CCN(Cc3nc4c(c(=O)[nH]c(=O)n4C)n3Cc3ccc(Cl)cc3)CC2)cc1 25.9%
Cc1ccc(CN2C(=O)SC(Nc3ccccc3)C2=O)cc1 (configuration not stated) -9.14%

Potency, active:
C=CCn1c(=S)[nH]c2scc(-c3ccco3)c2c1=O 4.47 µM
C[N+](C)(CCCCCC[N+](C)(C)CCCN1C(=O)c2cccc3cccc(c23)C1=O)CCCN1C(=O)c2cccc3cccc(c23)C1=O 2.24 µM and 20 µM
Cc1ccc(/C=N/NC(=O)c2cc3ccccc3cc2O)o1 50.1 µM
N#Cc1cccc(OC(=O)c2ccc3c(=O)n4c(nc3c2)CCC4)c1 20 µM
CN(C)C(CNC(=O)c1ccc(OCc2cn3ccccc3n2)cc1)c1ccco1 (configuration not stated) 22.4 µM
Cc1ccn2c(=O)nc(SCC(=O)NCc3ccc4c(c3)OCO4)nc2c1 44.7 µM
O=c1ccc2c(-c3ccccc3S(=O)(=O)O)c3ccc(O)c(O)c3oc-2c1O 1.12 µM
C=CCC1=C/C(=C\c2c(N)n3nc(CC(=O)N4CCOCC4)sc3nc2=O)C=C(OC)C1=O 22.4 µM
Cc1c(CC(=O)N2CCN(C(=O)C3COc4ccccc4O3)CC2)c(=O)oc2c(O)c(O)ccc12 (configuration not stated) 3.16 µM
COc1cccc(CNC(=O)c2nnn(CC(=O)Nc3cc(Cl)ccc3C)c2N)c1 50.1 µM
C=C1c2c(Cl)ccc(O)c2C(O)=C2C(=O)[C@]3(O)C(O)=C(C(N)=O)C(=O)[C@@H](N(C)C)[C@@H]3[C@@H](O)C12 (some centres not stated) 2.51 µM
S=c1[nH]nc(-c2cc(-c3ccccc3)n[nH]2)n1/N=C/c1c2ccccc2cc2ccccc12 20 µM
Cc1cc(/C=N/Nc2ccc([N+](=O)[O-])cn2)c(C)n1-c1cccc(C(=O)O)c1 28.2 µM
CC1CCCN(C(=O)c2cc(-c3ccco3)nc3ccccc23)C1 (configuration not stated) 28.2 µM
O=C1/C(=C\c2ccc([N+](=O)[O-])cc2)CS(=O)(=O)C/C1=C/c1ccc([N+](=O)[O-])cc1 11.2 µM
CSc1nnc(SCc2nc3sc(C(=O)O)c(C)c3c(=O)[nH]2)s1 3.98 µM
